Shown are actives, neighbours in structure and some others; about 2.4% of the full set was active somewhere.
Pol beta inh – qHTS Assay for Inhibitors of DNA Polymerase Beta | 1.3% of 340,000 active | Pol beta primer extension/strand displacement, fluorescence kinetic | P06746 | Potency, µM (titrated, usually from 114 µM), for inactives: at the top dose activity change, negative = inhibition, usual class: inhibitors | AID 485314, 2010; note: % is set by controls: 0 for no effect and ±100 for the full control effect
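Reaction started by 50 nM substrate onto compound-treated Pol beta (10 nM, 15 min preincubation, room temperature); plates read at 0 min and 10 min. Normalized concentration-effect data fitted by four-parameter Hill equation.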
WRN inhibitor – qHTS for Inhibitors of WRN Helicase | Bifunctional 3'-5' exonuclease/ATP-dependent helicase WRN (Homo sapiens), Q14191 | WRN helicase unwinding, fluorescent forked duplex, kinetic | Potency, µM (highest dose often 114 µM), for inactives: top-dose activity change, negative = inhibition, hits mostly inhibitors | 0.46% of 360,000 active | AID 651768, 2012; note: % is set by controls: 0 for no effect and ±100 for the full control effect; nearly all actives have a fitted effect of over 55% in size
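Screening of the MLSMR collection measured strand separation of a quenched forked DNA duplex (100 nM) by 20 nM WRN with 2 mM ATP, all final. Compounds were preincubated with enzyme 15 min at room temperature.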
FEN1 inh – qHTS Assay for the Inhibitors of Human Flap endonuclease 1 (FEN1); P39748; AID 588795, 2011; Potency, µM (series often up to 114 µM), for the others: at the highest dose activity change, negative = inhibition, most hits filed as inhibitors; 0.35% of 390,000 active; Recombinant FEN1 flap cleavage, fluorescence, 15 min; note: % is set by controls: 0 for no effect and ±100 for the full control effect; nearly all actives have a fitted effect of over 65% in size
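Read-out was taken twice, immediately and after 15 min, following addition of 50 nM substrate to 10 nM FEN1 that had sat with test compound for 15 min at room temperature. Curves came from a four-parameter Hill model.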
POLH inh – qHTS for Inhibitors of Polymerase Eta; recombinant Pol eta, fluorescent DNA replication assay; Potency, µM (titrated, usually from 114 µM), without a hit: top-dose activity change, negative = inhibition, usual class: inhibitors; 1.2% of 390,000 active; note: % is set by controls: 0 for no effect and ±100 for the full control effect
Target sequence (Q9Y253 whole entry, looked up): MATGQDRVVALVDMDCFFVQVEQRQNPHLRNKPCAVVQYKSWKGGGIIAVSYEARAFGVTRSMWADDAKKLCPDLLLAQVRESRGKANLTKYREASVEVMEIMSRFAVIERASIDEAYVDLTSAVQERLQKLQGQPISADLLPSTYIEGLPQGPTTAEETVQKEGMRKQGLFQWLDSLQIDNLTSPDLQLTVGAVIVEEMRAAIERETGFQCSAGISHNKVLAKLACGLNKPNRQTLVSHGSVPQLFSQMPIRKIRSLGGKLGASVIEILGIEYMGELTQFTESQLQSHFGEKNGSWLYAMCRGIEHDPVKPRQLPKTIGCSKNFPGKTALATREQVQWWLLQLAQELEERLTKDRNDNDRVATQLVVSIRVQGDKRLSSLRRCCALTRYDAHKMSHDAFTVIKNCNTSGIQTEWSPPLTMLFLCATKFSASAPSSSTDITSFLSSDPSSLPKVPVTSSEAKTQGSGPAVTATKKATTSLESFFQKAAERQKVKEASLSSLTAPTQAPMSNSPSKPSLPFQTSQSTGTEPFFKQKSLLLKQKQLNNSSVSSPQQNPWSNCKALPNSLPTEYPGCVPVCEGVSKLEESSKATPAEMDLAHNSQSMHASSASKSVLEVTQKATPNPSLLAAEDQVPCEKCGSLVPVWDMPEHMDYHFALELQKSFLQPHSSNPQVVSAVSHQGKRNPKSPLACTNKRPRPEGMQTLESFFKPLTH
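Fluorescent replication assay: 50 nM final substrate added after a 15 min room-temperature compound preincubation with 10 nM enzyme. Signal taken at 0 min and again at 10 min.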
POLK inh – qHTS for Inhibitors of Polymerase Kappa; DNA polymerase kappa (Homo sapiens), Q9UBT6; purified Pol kappa, fluorescent DNA synthesis assay, 10 min; Potency, µM (doses to about 107 µM), for the others: top-dose activity, negative = inhibition, usual class: inhibitors; 0.53% of 400,000 active; note: % is set by controls: 0 for no effect and ±100 for the full control effect
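First, compounds were pin-transferred onto 10 nM Pol kappa. After 15 min at room temperature, substrate was added to 50 nM final. Fluorescence was then measured kinetically at 0 and 10 min.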
POLI inh – qHTS for Inhibitors of Polymerase Iota | Potency, µM (series often up to 115 µM), for the others: at the top dose activity, negative = inhibition, actives largely listed as inhibitors | AID 588590, 2011 | 1% of 390,000 active | Pol iota fluorescent replication assay, 10 min
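Fluorescent replication assay read twice, at 0 min and 10 min after adding 50 nM (final) substrate. Enzyme (10 nM) and compounds were first incubated 15 min at room temperature; enzyme-free buffer wells were negative controls.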
* = called active by the depositor; ? = inconclusive; / = no result given; ! = not active in a repeat; [ ] = dose if it differs, or a comment. Calls come from the whole dose curve; as a rule, active = well fitted curve in the direction sought with a large enough effect; inconclusive = small, poorly fitted or top-dose-only effect, or another doubt; inactive = no such curve, though single readings can be large; an effect the other way counts as inactive or inconclusive. Potency is the fitted concentration of half-maximal effect.

SMILES	Pol beta inh	WRN inhibitor	FEN1 inh	POLH inh	POLK inh	POLI inh
O=C(Nc1cccc(Nc2ccccc2)c1)c1cnn2c1NC(=C1CC1)C=C2C(F)F	/	/	-6%	/	-14%	11%
Cc1cc(C)n2nc3nc(N4CCCCC4)nc(-c4ccco4)c3c2n1	10µM*	?	?	10µM*	32µM*	?
O=S(=O)(Nc1ncnc2sc3c(c12)CCC3)c1ccc(Cl)s1	-2%	-30%[57.1 µM]	-5%	35µM*	0%	?
CCC(c1ccc(O)c(O)c1)C(CC)c1ccc(O)c(O)c1 (configuration not stated)	/	?	?	79µM*	50µM*	18µM*
O=c1cc(-c2ccc(Cl)cc2)[nH][nH]1	-15%	-2%	0%	-4%	-3%	1.6µM*
CC[C@]12c3[nH]c4cc(-c5ccco5)ccc4c3CCN1C(=O)[C@@H](CC(=O)NCC13CC4CC(CC(C4)C1)C3)C[C@@H]2C(=O)N1CCN(C(=O)c2ccco2)CC1	/	4%[11.6 µM]	4%	-13%	-26%	28µM*
N#C/C(=C\c1ccc(OCc2ccccc2)cc1)C(=O)Nc1ccc(C(=O)O)cc1	2%	-4%	-5%	-16%	-6%	?
O=C(C[n+]1ccccc1)Nc1c(Cl)cc(Cl)cc1Cl	8.9µM*	-2%	-12%	-12%	-11%	23%
Cc1ccc(Cn2c(=O)c3cccnc3n(CC(=O)Nc3cc(Cl)ccc3C)c2=O)cc1	29%	/	0%	-19%	6%	24%
NS(=O)(=O)c1ccc(-c2ccc(/C=C3\C(=O)Nc4cc(Cl)ccc43)o2)cc1	?	-18%	3%	?	-19%	?
O=C(O)c1cc2cccc([N+](=O)[O-])c2[nH]1	/	/	?	/	45µM*!	71µM*!
CC(=O)c1cccc(NC(=O)CSc2ccc(-c3sc(C)nc3C)nn2)c1	79µM*	-9%	-9%	-4%	-10%	-21%
CC(C)S(=O)(=O)N1CCN(c2nc(-c3cccs3)nc3ccccc23)CC1	/	/	-6%	/	-21%	2%
COc1ccccc1NS(=O)(=O)c1ccc(N/N=C/c2ccccc2OCC(=O)O)c([N+](=O)[O-])c1	-9%	-23%	?	?	-20%	?
CCC(=O)NC(c1cccc([N+](=O)[O-])c1)c1c(O)ccc2ccccc12 (configuration not stated)	2%	-8%	1%	2%	-19%	89µM*
O=C(N/N=C/c1ccccn1)c1cc(-c2ccc(Cl)s2)[nH]n1	35µM*	-15%	-14%	-11%	-7%	27%
Cc1ccccc1OCCC(=O)OCC(=O)N1c2ccccc2NC(=O)C1(C)C	/	3%	12%	?	-14%	?
O=C1CCCC/C1=C\Nc1ccc(O)cc1	-4%	-4%	-3%	-3%	-3%	25µM*
O=C(Nc1c(Cl)cc([N+](=O)[O-])cc1Cl)c1cc(Cl)cc(Cl)c1O	/	/	-1%	/	-4%	19%
Cc1ccc(-c2nnc(SCC(=O)Nc3sc(C)c(C)c3C#N)n2C)cc1	22µM*	-24%	-11%	?	-7%	9%
COc1cc(NC(=O)c2cnc(N)s2)cc(C(=O)Nc2cccc(C(F)(F)F)c2)c1	2%	-7%	56µM*	-9%	-12%	2.2µM*
O=C(NCc1ccco1)C1CCCN(S(=O)(=O)c2ccc(-n3cnnn3)cc2)C1 (configuration not stated)	25µM*	-20%[57.1 µM]	1%	20µM*	?	?
NC(=O)COC(=O)c1c2c(nc3ccccc13)CCCC2	26%	-26%	4%	-12%	-2%	94%
CN=c1scc(C)n1/N=C/c1ccc(O)cc1	16%	0%	-5%	-19%	-10%	-9%
COc1ccc2oc(C(=O)Nc3ccccc3N3CCOCC3)c(C)c2c1	/	-2%	-8%	4%	-10%	?
SMILES	Pol beta inh	WRN inhibitor	FEN1 inh	POLH inh	POLK inh	POLI inh
COc1cccc(-c2cc(NC=O)c3ncc(-c4cc(OC)c(OC)c(OC)c4)n3c2)c1	/	-26%	/	/	/	/
S=c1[nH]nc(-c2cc(-c3ccccc3)n[nH]2)n1/N=C/c1ccc(Cl)c(Cl)c1	22µM*	35µM*	?	?	?	?
Cc1cc(SCC(=O)NC(=O)NCc2ccco2)nc2c(C)cccc12	16µM*	-21%	-9%	-26%	-22%	?
COc1cc2c(cc1OC)C(COc1cc(C)cc(C)c1)N(C(=O)C(C)(C)C)CC2 (configuration not stated)	3%	/	-2%	?	-10%[60.1 µM]	15%
Cc1ccc(S(=O)(=O)Cc2ccc(C(=O)N3CCN(Cc4ccccc4)CC3)o2)cc1	25µM*	/	/	/	/	/
CS(=O)(=O)c1ccc(C(=O)OCC(=O)N2CC(=O)Nc3ccccc32)cc1[N+](=O)[O-]	/	/	9%	/	-3%	50µM*
CCCCNS(=O)(=O)c1cc(-c2nn(C)c(=O)c3ccccc23)ccc1C	35µM*	-4%[11.6 µM]	-13%	?	?	?
CC(=O)c1ccc(OCc2cn(CC(=O)c3ccc(O)cc3)nn2)cc1	/	-10%	-7%	-7%	-2%	?
COc1cc(/C=C2/C(=O)NN(c3ccc(Cl)cc3)C2=O)cc(OC)c1O	-25%	-26%	-11%	-5%	-7%	?
COc1ccc(CNC(=O)Cn2ccc3cc(S(=O)(=O)N4CCCCC4)ccc32)cc1OC	6%	/	11%	-8%	-1%	2%
COc1ccc(/C=C2\SC(=O)N(CC(=O)Nc3cccnc3)C2=O)cc1OC	2%	9%	12%	-13%	0%	26%
O=C(N/N=C/c1cc(Cl)ccc1O)c1ccc(Br)cc1	10µM*	0%[57.1 µM]	?	?	?	?

Bioassay records deposited in PubChem BioAssay by National Center for Advancing Translational Sciences (NCATS).
